Source: the antibiotic and cytotoxicity screens of Wong et al. (2023)
Among all 39,000 compounds or so, about 3,300 (8.5%) were called active. The sample holds actives, similar compounds and a random draw of the others, so the mix is not that of the screen.

Each compound was assayed on HepG2 (assay: cytotoxicity call (relative viability < 0.9)). Details: 10 µM.

`COCC(=O)N1C[C@H](C)[C@H](OC)CN(C)C(=O)c2cc(NC(=O)Nc3cccc(F)c3)ccc2OC[C@H]1C` was tested. Which cytotoxicity call did it give?
The cytotoxicity call was “inactive”.

For `CCCN(C)C[C@@H]1OCCCC[C@@H](C)Oc2ccc(NC(=O)CCC(F)(F)F)cc2C(=O)N([C@H](C)CO)C[C@@H]1C`, which cytotoxicity call is on record?
The cytotoxicity call was “inactive”.

With `COc1ccc(S(=O)(=O)N(C)C[C@H]2OCCCC[C@H](C)Oc3ccc(NC(=O)C4CCCCC4)cc3C(=O)N([C@@H](C)CO)C[C@H]2C)cc1` as the compound, how does the cytotoxicity call read?
Its cytotoxicity call is “inactive”.

Which cytotoxicity call does the source give for `C[C@@H]1CCCCO[C@@H](CN(C)C(=O)CCC(F)(F)F)[C@H](C)CN([C@H](C)CO)C(=O)c2cc(NC(=O)NC3CCCCC3)ccc2O1` here?
The cytotoxicity call was “inactive”.

With `C[C@@H]1CCCCO[C@H](CN(C)C(=O)Nc2ccc(F)cc2)[C@H](C)CN([C@H](C)CO)C(=O)c2cc(NC(=O)Nc3ccc(C(F)(F)F)cc3)ccc2O1` as the compound, how does the cytotoxicity call read?
The cytotoxicity call was “inactive”.

For `COC(=O)[C@@H](N)Cc1ccc(-n2cc(CCC(=O)NO)nn2)cc1`, which cytotoxicity call is on record?
Its cytotoxicity call is “active”.

`COc1cc(CO)cc(I)c1O[C@H]1C=C(C(=O)NCCO)C[C@@H](NC2CCCCCC2)[C@@H]1O` was tested. Which cytotoxicity call did it give?
Its cytotoxicity call is “active”.

How did the cytotoxicity call turn out when `C[C@@H]1CN([C@@H](C)CO)C(=O)Cc2cc(NS(C)(=O)=O)ccc2O[C@H]1CN(C)C(=O)NC1CCCCC1` was run?
Its cytotoxicity call is “inactive”.

`C[C@@H]1CN([C@H](C)CO)C(=O)c2cc(NC(=O)C3CCCCC3)ccc2O[C@@H](C)CCCCO[C@@H]1CN(C)Cc1ccc(Cl)c(Cl)c1` was tested. Which cytotoxicity call did it give?
The cytotoxicity call was “inactive”.

Which cytotoxicity call does the source give for `Cc1noc(C)c1S(=O)(=O)Nc1ccc2c(c1)C(=O)N([C@@H](C)CO)C[C@@H](C)[C@@H](CN(C)C)OCCCC[C@H](C)O2` here?
The cytotoxicity call was “inactive”.

How did the cytotoxicity call turn out when `C[C@H]1CCCCO[C@H](CN(C)C(=O)Cc2ccccc2)[C@@H](C)CN([C@@H](C)CO)C(=O)c2cc(NC(=O)Nc3ccc4c(c3)OCO4)ccc2O1` was run?
Its cytotoxicity call is “inactive”.

How did the cytotoxicity call turn out when `C[C@@H]1CN([C@@H](C)CO)C(=O)c2cc(NS(=O)(=O)c3cn(C)cn3)ccc2O[C@H]1CN(C)S(C)(=O)=O` was run?
Its cytotoxicity call is “active”.

Which cytotoxicity call does the source give for `O=C(O)c1cccnc1` here?
Its cytotoxicity call is “inactive”.

With `Cc1ccc(S(=O)(=O)Nc2cccc3c2O[C@H](CN(C)C(=O)Nc2cccc4ccccc24)[C@@H](C)CN([C@H](C)CO)C3=O)cc1` as the compound, how does the cytotoxicity call read?
Its cytotoxicity call is “inactive”.

`CC(=O)N1CC(=O)N(c2cnn(C)c2)C[C@]12CCN(C(=O)c1cnc(C)cn1)C2` was tested. Which cytotoxicity call did it give?
Its cytotoxicity call is “inactive”.

How did the cytotoxicity call turn out when `C[C@H](CO)N1C[C@H](C)[C@@H](CN(C)C)Oc2ccc(NS(=O)(=O)c3ccc(Cl)cc3)cc2CC1=O` was run?
The cytotoxicity call was “inactive”.

`C[C@H](CO)N1C[C@H](C)[C@H](CN(C)C(=O)Cc2ccccc2)OCCCC[C@H](C)Oc2ccc(NC(=O)Nc3cccc4ccccc34)cc2C1=O` was tested. Which cytotoxicity call did it give?
Its cytotoxicity call is “inactive”.

Which cytotoxicity call does the source give for `O=C(NC1=C(c2ccc(OC(F)(F)F)cc2)C(=O)c2ccccc2C1=O)c1ccc(Br)cc1` here?
The cytotoxicity call was “inactive”.

For `COCC#Cc1ccc2c(c1)O[C@H](CN(C)C(=O)Nc1ccc(OC)cc1)[C@H](C)CN([C@H](C)CO)S2(=O)=O`, which cytotoxicity call is on record?
The cytotoxicity call was “inactive”.

`C[C@H](NC(=O)N(C)C[C@H]1OCc2ccccc2-c2c(n(C)c3ccccc23)C(=O)N([C@@H](C)CO)C[C@@H]1C)c1ccccc1` was tested. Which cytotoxicity call did it give?
Its cytotoxicity call is “inactive”.

For `CN(C)CC(=O)N1CC2(C1)[C@@H](c1ccccc1)[C@@H](CO)N2S(C)(=O)=O`, which cytotoxicity call is on record?
Its cytotoxicity call is “inactive”.

How did the cytotoxicity call turn out when `C[C@@H]1CN([C@H](C)CO)S(=O)(=O)c2ccc(C#C[C@@H](C)O)cc2O[C@H]1CN(C)C(=O)C1CCCCC1` was run?
Its cytotoxicity call is “inactive”.

`C[C@@H]1CN([C@H](C)CO)C(=O)c2cc(NC(=O)Nc3ccc(C(F)(F)F)cc3)ccc2O[C@@H]1CN(C)Cc1ccc(Oc2ccccc2)cc1` was tested. Which cytotoxicity call did it give?
Its cytotoxicity call is “active”.

How did the cytotoxicity call turn out when `C[C@@H]1CCCCO[C@H](CN(C)C(=O)NC2CCCCC2)[C@H](C)CN([C@@H](C)CO)C(=O)c2cc(NC(=O)Nc3ccc(C(F)(F)F)cc3)ccc2O1` was run?
Its cytotoxicity call is “inactive”.

Which cytotoxicity call does the source give for `C[C@H](CO)N1C[C@H](C)[C@H](CN(C)Cc2ccncc2)Oc2ccc(NS(=O)(=O)c3ccc(F)cc3)cc2CC1=O` here?
The cytotoxicity call was “inactive”.

With `C[C@H](CO)N1C[C@H](C)[C@@H](CN(C)S(=O)(=O)c2cn(C)cn2)OCCCC[C@H](C)Oc2ccc(NS(C)(=O)=O)cc2C1=O` as the compound, how does the cytotoxicity call read?
The cytotoxicity call was “inactive”.

How did the cytotoxicity call turn out when `COc1ccc([Si](C)(C)[C@@H]2[C@@H](CC(=O)N3Cc4ccccc4C[C@H]3CO)O[C@]3(C(=O)N(C)c4c(Br)cc(C)cc43)[C@H]2C)cc1` was run?
The cytotoxicity call was “inactive”.

For `C[C@H](CO)N1C[C@H](C)[C@H](CN(C)C(=O)Nc2ccc(C(F)(F)F)cc2)Oc2ccc(NC(=O)Cc3ccccc3)cc2C1=O`, which cytotoxicity call is on record?
The cytotoxicity call was “active”.

Which cytotoxicity call does the source give for `C[C@@H]1CN([C@@H](C)CO)C(=O)Cc2cc(NS(=O)(=O)c3ccc(F)cc3)ccc2O[C@@H]1CN(C)Cc1ccncc1` here?
The cytotoxicity call was “inactive”.

How did the cytotoxicity call turn out when `Cn1ccnc1C(=O)N[C@@H]1CN(C(N)=O)[C@H]2CCCO[C@@H]12` was run?
The cytotoxicity call was “inactive”.

How did the cytotoxicity call turn out when `C[C@H](CO)N1C[C@H](C)[C@H](CN(C)Cc2ccc(C(=O)Nc3ccccc3N)cc2)Oc2c(NC(=O)Nc3ccccc3)cccc2C1=O` was run?
Its cytotoxicity call is “inactive”.

Which cytotoxicity call does the source give for `C/C=C/c1cnc2c(c1)C(=O)N([C@@H](C)CO)C[C@H](C)[C@@H](CN(C)S(=O)(=O)c1ccc(OC)cc1)O2` here?
Its cytotoxicity call is “inactive”.

With `C[C@@H]1CN([C@@H](C)CO)C(=O)c2cccc(NC(=O)Nc3ccc(F)cc3)c2O[C@H]1CN(C)C(=O)Nc1ccc(C(F)(F)F)cc1` as the compound, how does the cytotoxicity call read?
Its cytotoxicity call is “inactive”.

How did the cytotoxicity call turn out when `CCn1cc(C(=O)O)c(=O)c2ccc(C)nc21` was run?
The cytotoxicity call was “inactive”.

Which cytotoxicity call does the source give for `C[C@@H]1CN([C@H](C)CO)C(=O)c2cc(NC(=O)Nc3ccc(C(F)(F)F)cc3)ccc2O[C@@H]1CN(C)C(=O)Nc1ccc(F)cc1` here?
Its cytotoxicity call is “active”.

`CCN(CC)c1ccc(N2CC=C[C@@]34O[C@@H]5/C=C\CCCOC(=O)[C@@H]5[C@H]3C(=O)N(CCCCCCO)[C@@H]4C2=O)cc1` was tested. Which cytotoxicity call did it give?
The cytotoxicity call was “inactive”.

With `Cc1ccc(S(=O)(=O)N(C)C[C@H]2OCCCC[C@H](C)Oc3ccc(NC(=O)Nc4cccc5ccccc45)cc3C(=O)N([C@H](C)CO)C[C@H]2C)cc1` as the compound, how does the cytotoxicity call read?
Its cytotoxicity call is “inactive”.

With `O=C(CN1CCOCC1)N[C@H]1CC[C@H](CCn2cc(C3CC3)nn2)O[C@@H]1CO` as the compound, how does the cytotoxicity call read?
Its cytotoxicity call is “inactive”.

With `C[C@H](CO)N1C[C@H](C)[C@@H](CN(C)Cc2ccc(C(=O)Nc3ccccc3N)cc2)OCc2cnnn2CCCC1=O` as the compound, how does the cytotoxicity call read?
Its cytotoxicity call is “inactive”.

For `Cc1noc(C)c1S(=O)(=O)N(C)C[C@@H]1OCCCC[C@H](C)Oc2ccc(NC(=O)Nc3ccc(C(F)(F)F)cc3)cc2C(=O)N([C@H](C)CO)C[C@H]1C`, which cytotoxicity call is on record?
Its cytotoxicity call is “inactive”.

`COc1ccc(S(=O)(=O)N(C)C[C@@H]2OCCCC[C@H](C)Oc3ccc(NC(=O)NC4CCCCC4)cc3C(=O)N([C@@H](C)CO)C[C@@H]2C)cc1` was tested. Which cytotoxicity call did it give?
Its cytotoxicity call is “inactive”.

Which cytotoxicity call does the source give for `Cc1ccc(S(=O)(=O)Nc2cccc3c2O[C@H](CN(C)Cc2ccc(-c4ccccc4)cc2)[C@@H](C)CN([C@H](C)CO)C3=O)cc1` here?
The cytotoxicity call was “inactive”.

`C[C@H]1CCCCO[C@@H](CN(C)C(=O)c2ccncc2)[C@@H](C)CN([C@@H](C)CO)C(=O)c2cc(NS(=O)(=O)c3ccc(Cl)cc3)ccc2O1` was tested. Which cytotoxicity call did it give?
The cytotoxicity call was “inactive”.

How did the cytotoxicity call turn out when `C[C@@H]1CCCCO[C@@H](CN(C)Cc2ccc(C(F)(F)F)cc2)[C@@H](C)CN([C@@H](C)CO)C(=O)c2cc(NS(=O)(=O)c3ccc(Cl)cc3)ccc2O1` was run?
Its cytotoxicity call is “inactive”.

How did the cytotoxicity call turn out when `C[C@@H]1CN([C@H](C)CO)C(=O)c2cc(NC(=O)Nc3ccc(F)cc3)ccc2O[C@@H](C)CCCCO[C@@H]1CN(C)Cc1ccccc1` was run?
The cytotoxicity call was “inactive”.

For `O=C1O[C@@H](c2ccccc2)[C@@H](c2ccccc2)N2[C@@H](c3ccc(OCCO)cc3)[C@]3(C(=O)Nc4ccc(C#CC5=CCCCC5)cc43)[C@@H](C(=O)NC[C@H](O)c3ccccc3)[C@H]12`, which cytotoxicity call is on record?
The cytotoxicity call was “active”.

With `Cc1ccc(S(=O)(=O)Nc2ccc3c(c2)C(=O)N([C@H](C)CO)C[C@H](C)[C@@H](CN(C)C(=O)Nc2ccc(C(F)(F)F)cc2)OCCCC[C@H](C)O3)cc1` as the compound, how does the cytotoxicity call read?
The cytotoxicity call was “inactive”.

For `C[C@@H]1CN([C@@H](C)CO)C(=O)Cc2cc(NC(=O)Cc3cn(C)c4ccccc34)ccc2O[C@@H]1CN(C)CC1CCCCC1`, which cytotoxicity call is on record?
Its cytotoxicity call is “active”.

Which cytotoxicity call does the source give for `C[C@H]1CN([C@@H](C)CO)C(=O)c2cccc(NC(=O)C3CC3)c2O[C@H]1CN(C)C(=O)NC1CCCCC1` here?
The cytotoxicity call was “inactive”.

For `N[C@H](CO)COCc1ccccc1`, which cytotoxicity call is on record?
Its cytotoxicity call is “inactive”.

How did the cytotoxicity call turn out when `Cc1noc(C)c1S(=O)(=O)Nc1ccc2c(c1)C(=O)N([C@H](C)CO)C[C@@H](C)[C@@H](CN(C)S(=O)(=O)c1ccccc1)O2` was run?
Its cytotoxicity call is “inactive”.

With `COCCOC(=O)N1C(=O)[C@@]2(c3cc(C#CCCO)ccc31)[C@H](C(=O)N1CCc3cc(OC)c(OC)cc3C1)[C@H]1C(=O)O[C@H](c3ccccc3)[C@H](c3ccccc3)N1[C@@H]2c1ccccc1OCCO` as the compound, how does the cytotoxicity call read?
The cytotoxicity call was “active”.

With `COc1ccc([Si](C)(C)[C@H]2[C@H](CCn3cc(CCO)nn3)O[C@@]3(C(=O)N(C)c4ccccc43)[C@@H]2C)cc1` as the compound, how does the cytotoxicity call read?
Its cytotoxicity call is “inactive”.

With `C[C@H]1CN([C@@H](C)CO)C(=O)c2cc(NC(=O)Cn3cnnn3)ccc2O[C@H]1CN(C)S(=O)(=O)c1ccc(Cl)cc1` as the compound, how does the cytotoxicity call read?
The cytotoxicity call was “inactive”.

Which cytotoxicity call does the source give for `C[C@@H]1CN([C@@H](C)CO)C(=O)Cc2cc(NC(=O)Nc3ccc(C(F)(F)F)cc3)ccc2O[C@@H]1CN(C)Cc1ccc(C(F)(F)F)cc1` here?
The cytotoxicity call was “active”.

How did the cytotoxicity call turn out when `COc1ccc(NC(=O)N(C)C[C@H]2OCCCC[C@H](C)Oc3ccc(NC(=O)Nc4ccc(F)cc4)cc3C(=O)N([C@@H](C)CO)C[C@H]2C)cc1` was run?
Its cytotoxicity call is “inactive”.

`COc1ccc(S(=O)(=O)Nc2ccc3c(c2)C(=O)N([C@H](C)CO)C[C@H](C)[C@@H](CN(C)CC2CCCCC2)OCCCC[C@H](C)O3)cc1` was tested. Which cytotoxicity call did it give?
Its cytotoxicity call is “inactive”.

`Cc1noc(C)c1NC(=O)N(C)C[C@H]1Oc2ccc(NC(=O)c3ccncc3)cc2C(=O)N([C@@H](C)CO)C[C@@H]1C` was tested. Which cytotoxicity call did it give?
Its cytotoxicity call is “inactive”.

With `Cc1c(C)n2c3c(=O)n(C)c(=O)n(C)c3nc2n1CCN1CCOCC1` as the compound, how does the cytotoxicity call read?
The cytotoxicity call was “inactive”.

With `C[C@@H]1CCCCO[C@@H](CN(C)Cc2ccc(C(=O)O)cc2)[C@H](C)CN([C@H](C)CO)C(=O)c2cc(NC(=O)Nc3ccccc3)ccc2O1` as the compound, how does the cytotoxicity call read?
The cytotoxicity call was “inactive”.

How did the cytotoxicity call turn out when `CCN(CC)CCOC(=O)C(Cc1cccc2ccccc12)CC1CCCO1.O=C(O)C(=O)O` (centres undefined) was run?
Its cytotoxicity call is “active”.

`Cc1ccc(S(=O)(=O)Nc2ccc3c(c2)C(=O)N([C@H](C)CO)C[C@@H](C)[C@H](CN(C)Cc2ccc4c(c2)OCO4)OCCCC[C@H](C)O3)cc1` was tested. Which cytotoxicity call did it give?
Its cytotoxicity call is “active”.

Which cytotoxicity call does the source give for `NC1=NCCN1CC(=O)O` here?
Its cytotoxicity call is “active”.

With `COc1cc2ncnc(Oc3cccc(NC(=O)Nc4cc(C(C)(C)C(F)(F)F)on4)c3)c2cc1OC` as the compound, how does the cytotoxicity call read?
Its cytotoxicity call is “inactive”.

How did the cytotoxicity call turn out when `C[C@@H]1CN([C@H](C)CO)C(=O)Cc2cc(NC(=O)CCC(F)(F)F)ccc2O[C@H]1CN(C)S(=O)(=O)c1cccs1` was run?
The cytotoxicity call was “inactive”.
